Reference: PubChem BioAssay AID1117319 (Southern Research Institute, 2015)
Several values for one entry are separate records, joined by “and”; a condition that tells them apart may be missing. Equal values may be shown once. Screen size: about 260,000 compounds; about 1,500 (0.58%) were called active. Another 5% or so got no clear call; they are omitted.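 Rule for the calls: active = inhibition above a set limit at one or more doses, reproduced on every date tested; inconclusive = results disagree between test dates, or hit never tested in dose response; inactive = the rest.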 Not all results are given here. Entries with a potency or affinity are not part of this list.

The molecules below were run against Virion infectivity factor (Human immunodeficiency virus type 1 group M subtype B (isolate BH10)) + Virion infectivity factor (Human immunodeficiency virus type 1 group M subtype B (isolate BRU/LAI)) + Virion infectivity factor (Human immunodeficiency virus type 1 group M subtype B (isolate PCV12)) + Virion infectivity factor (Human immunodeficiency virus type 1 group M subtype B (isolate HXB2)) + DNA dC->dU-editing enzyme APOBEC-3G (Homo sapiens) (UniProt P69720+P69721+P69722+P69723+Q9HC16) (assay: inhibitors of Vif binding to APOBEC3G peptide, primary screen, biochemical, TR-FRET, GST-Vif 1-94, biotin-A3G peptide, dose response retest (AID 1117319;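 note: Vif residues 1-94 fused to GST binding biotinylated APOBEC3G peptide 110-148; 0% = full assay without inhibitor and 100% = GST in place of GST-Vif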)). Details: hits give high values.
With `CC(=O)Nc1ccccc1S(=O)(=O)CC1CC1(Cl)Cl` (stereo not drawn) the inhibition was 4.64% (inactive). For `CC(=O)Nc1cccc(N(C)C)c1`, the inhibition was 6.55% (inactive). For `Cc1cc(NS(C)(=O)=O)c(=O)n(Cc2cccc(C(F)(F)F)c2)c1`, the inhibition was 0.67% (inactive). In the case of `CSCC(=O)N1CCCC(CNC(=O)c2ccccc2Cl)C1` (stereo not drawn), the inhibition was -7.52% (inactive). `COc1ccc(OCCSc2ncccn2)cc1` was tested, and the inhibition was -7.11% (inactive). `COC(=O)c1nc(NC(=O)c2ccc(Br)cc2)n[nH]1` was tested, and the inhibition was 23.4% (inactive). `CCOc1ccc(N(C)S(=O)(=O)c2ccc3[nH]cc(C(=O)NCCOC)c(=O)c3c2)cc1` was tested, and the inhibition was 0.42% (inactive). With `COc1ccc(-c2c(-c3ccc(O)cc3O)n[nH]c2C)cc1OC` the inhibition was 6.2% (inactive). `CCOc1cccc(C2C(C(=O)c3ccc(C)o3)=C(O)C(=O)N2c2nccs2)c1` (stereo not drawn) was tested, and the inhibition was -6.71% (inactive). With `O=C(N/N=C/c1ccc(OC(=O)c2ccccc2)c([N+](=O)[O-])c1)c1ccc(O)cc1` the inhibition was 2.33% (inactive). For `CCOC(=O)N=Nc1c2ccccc2c2nc3no[nH]c3nc12`, the inhibition was 8.41% (inactive). For `Cc1ccc2cc(CN(C(=O)c3ccco3)c3cccc(C)c3C)c(=O)[nH]c2c1`, the inhibition was -8.5% (inactive). With `C#Cc1ccc([C@@H]2C=C(C(=O)OCC=C)O[C@H](OCc3ccc(CO)cc3)C2)cc1` the inhibition was 6.58% (inactive). In the case of `COc1ccc(/C=C(\C#N)C(=O)Nc2ccc3[nH]c(=O)[nH]c3c2)cc1`, the inhibition was 11.7% (inactive). In the case of `Cc1ccc(NC(=O)/C(C#N)=C/c2ccc(Sc3nc(C)cc(C)n3)o2)cc1`, the inhibition was -1.36% (inactive). In the case of `N#C/C(=C/c1ccc(Br)o1)C(N)=O`, the inhibition was 10.3% (inactive). In the case of `N#C/C(=C\c1ccc(-c2ccc(C(=O)O)cc2)o1)C(=O)Nc1ccc(F)cc1`, the inhibition was 15.6% (inactive). `COc1ccc(NC(=O)/C(C#N)=C/c2ccc3c(c2)n(C)c(=O)n3C)cc1` was tested, and the inhibition was 1.72% (inactive). In the case of `COc1ccc(NC(=O)c2ccc(Br)o2)cc1`, the inhibition was 6.22% (inactive). In the case of `N#C/C(=C/c1ccc(F)cc1)C(N)=S`, the inhibition was -0.15% (inactive). `CCOCCCNC(=O)/C(C#N)=C/c1ccc([N+](=O)[O-])o1` was tested, and the inhibition was 26.7% (inactive). With `CC(=O)OC12CC3CC(C1)C(=NO)C(C3)C2` the inhibition was -2.41% (inactive). In the case of `COc1ccc(Cn2cnc3c(NS(C)(=O)=O)c(C)c(C)cc32)cc1`, the inhibition was -0.98% (inactive). `Cc1ccc(-c2nc(CS(=O)CC(=O)NCCN3CCCCCC3)c(C)o2)cc1` (stereo not drawn) was tested, and the inhibition was -1.41% (inactive). With `COc1ccc(-n2c(SCC(=O)Nc3ccc(C(=O)O)cc3)nnc2-c2ccccc2)cc1OC` the inhibition was 4.7% (inactive). In the case of `O=C(N/N=C/c1cc(Br)c(O)c(Br)c1)c1cccnc1`, the inhibition was -0.54% (inactive). For `Cc1cc(C)cc(NC(=O)c2ccc(NC(=O)C3C4CC5OC(=O)C3C5C4)cc2)c1` (stereo not drawn), the inhibition was -3.35% (inactive). For `CCn1c(C)nnc1SCC(=O)Nc1cccc(C(F)(F)F)c1`, the inhibition was -2.71% (inactive). `CN(C(=O)c1ccc(C#N)cc1)c1nnc(-c2ccccn2)s1` was tested, and the inhibition was -7.43% (inactive). With `Cc1ccc2nc3c(c(C(=O)O)c2c1)CCC3` the inhibition was 32.8% (inactive). `CCc1ccc2nc3c(c(C(=O)O)c2c1)CCC3` was tested, and the inhibition was 23.1% (inactive). For `Cc1c(C(=O)O)sc(=S)n1CCOc1ccccc1`, the inhibition was 5.91% (inactive). `O=C(CCN1CCN(S(=O)(=O)c2ccc(Cl)cc2)CC1)Nc1ccc(F)cc1` was tested, and the inhibition was 1.22% (inactive). `Cc1cc(O)c(C(C)C)cc1N=Cc1ccccc1[N+](=O)[O-]` was tested, and the inhibition was -2.95% (inactive). With `Cc1cc(O)c(C(C)C)cc1N=Cc1ccc(N(C)C)cc1` the inhibition was 12.6% (inactive). For `Cc1cc(O)c(C(C)C)cc1N=Cc1ccccc1O`, the inhibition was -2.17% (inactive). With `COc1cccc(C=Nc2ccccc2C#N)c1O` the inhibition was 14.7% (inactive). For `O=C(CC(O)(c1ccccc1)c1ccccc1)Nc1ccccn1`, the inhibition was -5.64% (inactive). In the case of `O=C1Nc2ccccc2C(=O)C1(Cl)Cc1ccccc1` (stereo not drawn), the inhibition was 2.05% (inactive). `Cc1ccc(OCC(=O)OCc2nc3scc(-c4ccccc4)c3c(=O)[nH]2)cc1C` was tested, and the inhibition was -11.5% (inactive). For `Cn1c(=O)c2c(nc(SCCCC#N)n2Cc2ccccc2F)n(C)c1=O`, the inhibition was 5.84% (inactive). With `Cn1c(=O)c2c(nc(SCc3nn[nH]n3)n2Cc2ccccc2F)n(C)c1=O` the inhibition was 26.4% (inactive). In the case of `Cc1ccccc1-n1cnc2cc(NCc3cccs3)ccc21`, the inhibition was 4.79% (inactive). `COc1ccccc1-n1cnc2cc(NCc3ccccc3O)ccc21` was tested, and the inhibition was 5.69% (inactive). In the case of `COc1ccc(CC(=O)Nc2ccc(S(=O)(=O)Nc3cc(C)nc(C)n3)cc2)cc1OC`, the inhibition was -3.26% (inactive). In the case of `CC(C)c1ccc(CCNC(=O)CCNC(=O)c2ccc(Br)cc2)cc1`, the inhibition was -4.69% (inactive). In the case of `Oc1cccc(C=NCc2ccccc2)c1`, the inhibition was -4.5% (inactive). With `COc1cccc(C=NCC(C)N=Cc2cccc(OC)c2O)c1O` (stereo not drawn) the inhibition was 1.39% (inactive). For `Oc1c(Br)cc(Br)cc1C=NCc1ccccc1`, the inhibition was -9.44% (inactive). With `Oc1ccccc1C=NCC(O)c1ccccc1` (stereo not drawn) the inhibition was 22% (inactive). In the case of `COC(=O)c1ccc(C2C(Oc3ccccc3)C(=O)N2CCc2ccc(F)cc2)cc1` (stereo not drawn), the inhibition was -5.73% (inactive). In the case of `C=CCN(C(=O)CCS(=O)(=O)c1cccc2nsnc12)c1ccccc1`, the inhibition was -10% (inactive). In the case of `Cc1ccc(NC(=O)CN2C(=O)NC(C)(c3ccc(Cl)cc3)C2=O)cc1S(=O)(=O)N1CCOCC1` (stereo not drawn), the inhibition was 19.2% (inactive). For `CC(=O)c1ccc(S(=O)(=O)Nc2ccc(C(=O)NCC(c3cccs3)N3CCOCC3)cc2)cc1` (stereo not drawn), the inhibition was 3.75% (inactive). In the case of `CC1(C)Cc2cccc(OCC(=O)N3CCN(c4ccccc4F)CC3)c2O1`, the inhibition was -1.24% (inactive). `CN(c1ccccc1)c1nc(-n2ccnc2)nc(-n2ccnc2)n1` was tested, and the inhibition was -3.98% (inactive). With `c1ccc(N(c2ccccc2)c2nc(-n3ccnc3)nc(-n3ccnc3)n2)cc1` the inhibition was -4.38% (inactive) and -2.66% (inactive). In the case of `O=C(NCCC1=CCCCC1)c1ccc2c(=O)n3c(nc2c1)CCCCC3`, the inhibition was -3.44% (inactive). In the case of `Cc1cc(C)nc(N2CCCC(C(=O)NCc3ccc4c(c3)OCO4)C2)n1` (stereo not drawn), the inhibition was -5.32% (inactive). `COc1cc(C)c(NC(=O)COc2cccc3c2OC(C)(C)C3)cc1OC` was tested, and the inhibition was -1.98% (inactive). With `Cc1cc2c(ccc3c2no[n+]3[O-])nn1` the inhibition was 7.27% (inactive). With `[O-][n+]1onc2c3ccnnc3ccc21` the inhibition was 0.24% (inactive). In the case of `CCOc1ccc(CCNC(=O)c2cccc(S(=O)(=O)N3CCCCC3)c2)cc1OCC`, the inhibition was -3.3% (inactive). For `O=C(Cn1c(=S)[nH]c2ncccc2c1=O)NCCc1ccccc1`, the inhibition was -0.88% (inactive). `O=C(NCCCN1CCOCC1)c1ccc2c(=O)n(Cc3ccccc3)c(=S)[nH]c2c1` was tested, and the inhibition was -10.2% (inactive). With `CCOC(=O)C1=C(O)c2ccccc2C(=O)/C1=C\c1ccc(CC)cc1` the inhibition was 31.5% (inactive). In the case of `CCOC(=O)C1=C(Cc2ccc(OC)cc2)C(=O)c2ccccc2C1=O`, the inhibition was 24.3% (inactive). `CCN(CC)/C(=N\S(=O)(=O)c1ccc(F)cc1)c1ccccc1` was tested, and the inhibition was 3.32% (inactive). In the case of `COCCNC(=S)N1CCCN(c2nc3cc(C)ccc3cc2C#N)CC1`, the inhibition was 3.12% (inactive). With `Cc1ccc(S(=O)(=O)N(Cc2ccccc2)c2ccccc2C(=O)NCc2cccnc2)cc1` the inhibition was 1.8% (inactive). In the case of `COc1ccc(NCc2n[nH]c(=O)c3ccccc23)cc1`, the inhibition was 4.49% (inactive). `O=c1[nH]nc(CNc2ccc(C(F)(F)F)cc2)c2ccccc12` was tested, and the inhibition was -3.84% (inactive). For `CC(NC(=O)COC(=O)c1cc(S(=O)(=O)N2CCOCC2)ccc1F)c1ccccc1` (stereo not drawn), the inhibition was 4.22% (inactive). With `Cc1ccc(S(=O)(=O)Nc2cccc(C(=O)N3CCC(C(N)=O)CC3)c2)cc1` the inhibition was -11.3% (inactive). For `O=C(CSc1nc2ccccc2c(=O)n1-c1ccccc1Cl)Nc1cccc(S(=O)(=O)N2CCOCC2)c1`, the inhibition was 12.8% (inactive). `Cc1cc(C)nc(NS(=O)(=O)c2ccc(NC(=O)c3cc(=O)c4ccccc4o3)cc2)n1` was tested, and the inhibition was -13.1% (inactive). In the case of `Cc1ccc(C(=O)NC(=S)NNC(=O)COc2ccc([N+](=O)[O-])cc2)cc1`, the inhibition was -1.27% (inactive). `Cc1cc(/C=C2/NC(=O)N(c3ccccc3)C2=O)c(C)n1-c1cccnc1` was tested, and the inhibition was 5.85% (inactive). In the case of `Cc1cc(C=C2C(=O)c3ccccc3C2=O)c(C)n1-c1cccc(C(=O)O)c1`, the inhibition was 24.6% (inactive). For `Cc1cccc(N2C(=O)CC(N3CCN(c4ccccc4)CC3)C2=O)c1` (stereo not drawn), the inhibition was 6.83% (inactive). For `Cc1ccccc1N=C1NC(=O)CS1`, the inhibition was -1.84% (inactive). With `Cc1ccc(N=C2NC(=O)CS2)cc1` the inhibition was 32.9% (inactive). `CCOC(=O)C(NC(=O)c1cccc(Cl)c1)(Nc1sc2c(c1C(N)=O)CCC2)C(F)(F)F` (stereo not drawn) was tested, and the inhibition was 30.9% (inactive). With `Nc1nc2nc(-c3ccc(F)cc3)cc(C(F)(F)F)n2n1` the inhibition was 12.1% (inactive). In the case of `COc1ccc(NS(=O)(=O)c2cccc(C(=O)NNC(=O)c3cccc(NC(C)=O)c3)c2)cc1`, the inhibition was 2.28% (inactive). For `COc1ccc(NS(=O)(=O)c2cccc(C(=O)NNC(=O)c3ccccc3O)c2)cc1`, the inhibition was 9.79% (inactive). `CCc1ccc(N(C(=O)CNC(=O)c2ccco2)C(C(=O)NCC2CCCO2)c2ccccc2)cc1` (stereo not drawn) was tested, and the inhibition was 6.06% (inactive). For `O=C(CCNC(=O)c1ccccc1Cl)Nc1nc(-c2ccccc2Cl)cs1`, the inhibition was 15.5% (inactive). `NC(=O)c1ccc(-n2nnnc2SCc2ccccc2)cc1` was tested, and the inhibition was -2.97% (inactive). In the case of `COC(=O)c1ccccc1-c1ccc(C=O)o1`, the inhibition was -12.2% (inactive). For `COC(=O)c1ccccc1-c1ccc(/C=N/NC(N)=O)o1`, the inhibition was -4.17% (inactive). In the case of `COc1cc(/C=C(\C#N)c2ccccn2)cc(OC)c1O`, the inhibition was 7.21% (inactive). In the case of `COc1cc(C(=O)Oc2cccc(C=O)c2)cc(OC)c1OC`, the inhibition was 8.54% (inactive).
